HGIII-sPLA2 inh: Inhibits HGIII-sPLA2 liposome hydrolysis, primary screen; QFRET BODIPY PC-A2 liposome hydrolysis, fluorescence; Q9NZ20; 370,000 compounds, 0.56% hits; inhibition, % at 12.2 µM;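 active means inhibition above mean plus 3 SD of compounds lying within the high and low control bounds, cut at about 19% in these data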;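 further: 0% = median of test compound wells and 100% = no enzyme DMSO wells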
Target sequence (Q9NZ20 whole entry, looked up): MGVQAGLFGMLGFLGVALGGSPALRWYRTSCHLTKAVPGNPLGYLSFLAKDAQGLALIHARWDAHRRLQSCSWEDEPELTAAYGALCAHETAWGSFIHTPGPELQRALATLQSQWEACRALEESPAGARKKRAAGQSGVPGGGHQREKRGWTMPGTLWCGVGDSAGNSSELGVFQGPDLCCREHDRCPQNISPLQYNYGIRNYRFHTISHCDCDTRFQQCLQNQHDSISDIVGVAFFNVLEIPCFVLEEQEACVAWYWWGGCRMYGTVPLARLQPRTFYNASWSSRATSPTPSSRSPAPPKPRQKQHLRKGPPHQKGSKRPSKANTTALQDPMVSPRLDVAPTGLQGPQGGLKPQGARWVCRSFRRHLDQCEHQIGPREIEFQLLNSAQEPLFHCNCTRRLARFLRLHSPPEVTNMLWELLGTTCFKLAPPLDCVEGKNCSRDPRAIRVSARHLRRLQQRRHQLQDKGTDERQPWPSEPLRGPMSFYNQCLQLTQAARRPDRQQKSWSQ
rCAG binder: molecules binding r(CAG) RNA repeats; inhibition, % at 3 µM; AID 651821; r(CAG) RNA repeat, TO-PRO-1 dye displacement fluorescence; 370,000 compounds, 1.3% hits;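 active means inhibition above the plate cutoff, the mean of all test compounds on that plate plus 3 SD, cut at about 35% in these data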;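 further: 0% = DMSO alone and 100% = 100 µM mitoxantrone as full dye displacement; higher means more dye released from RNA so lower well fluorescence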
bovine MsrA act: activates bovine MsrA enzyme. purified bovine MsrA, absorbance read-out. activation, % at 10.6 µM. 360,000 compounds, 0.3% hits. AID 602163; in the data active means activation above about 7.5%;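 further: 0% = vehicle and 100% = reference activator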
MsrA inh: inhibits bovine methionine sulfoxide reductase A. AID 651718. 360,000 compounds, 0.75% hits. inhibition, % at 15.5 µM. purified bovine MsrA, absorbance read-out; in the data active means inhibition above about 4.5%;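 further: 0% = vehicle wells with enzyme and 100% = reference inhibitor wells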
rCAG binder conf: r(CAG) RNA repeat binding, confirmation. shares compounds with rCAG binder. TO-PRO-1 dye displacement fluorescence. inhibition, % at 3 µM. 4,300 compounds, 70% hits. AID 652065;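 active means inhibition above a per-plate cutoff, the mean inhibition of sample wells plus 3 SD, cut at about 35% in these data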;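 further: loss of TO-PRO-1 fluorescence as compound displaces dye from 1x1 AA loop RNA; 0% = DMSO only wells and 100% = 100 µM mitoxantrone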
dCAG dye counter: DNA CAG dye complex inhibition counter-screen; shares compounds with rCAG binder; d(CAG) DNA oligo TO-PRO-1 dye displacement, fluorescence; inhibition, % at 3 µM; 4,300 compounds, 94% hits;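 active means inhibition above its plate's cutoff, the mean test-well inhibition plus 3 SD, cut at about 4.8% in these data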;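 further: 0% = DNA dye mix with DMSO and 100% = 100 µM mitoxantrone; hits displace the dye from DNA and so lower well fluorescence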
DNA CAG DR: DNA CAG dye complex inhibition, dose response counter-screen. shares compounds with rCAG binder. IC50, µM. 250 compounds, 20% hits. DNA CAG/GTC duplex TO-PRO-1 dye displacement fluorescence; in the data active means IC50 below about 10 µM
* = called active by the depositor; i = inactive; . = no result shown. Sampled rows, rich in hits. Any-hit rate of the full collection: about 2.8%.

SMILES	HGIII-sPLA2 inh	rCAG binder	bovine MsrA act	MsrA inh	rCAG binder conf	dCAG dye counter	others
CCOC(=O)[C@]12CCC=C1N(Cc1cccc3ccccc13)C(=O)[C@H](CC(=O)N1CCCCC1)C2	-11	2	5	-1	.	.
Cc1cccc(NC(=S)NCCc2ccc(S(N)(=O)=O)cc2)c1C	13	8	-3	-1	.	.
CCOC(=O)c1sc(N/N=C/c2cc(Br)c(O)c(OC)c2)nc1C	-2	48*	-3	1	38*	17*
CC(=O)c1ccc(NC(=O)CSc2nnc(-c3ccco3)c(-c3ccco3)n2)cc1	-4	45*	-5	4	37*	15*
CCN(CC(=O)NCc1ccc(Cl)cc1)C(=O)c1oc2ccccc2c1C	-10	0	-3	2	.	.
O=C(Nc1ccccc1)Oc1ccccc1N1CCOCC1	-1	-2	-5	-1	.	.
COc1cc(/C=C/C(=O)OCC(=O)Nc2c(C)n(C)n(-c3ccccc3)c2=O)cc(OC)c1OC	0	1	-11	1	.	.
CC(C)(C)c1ccc(S(=O)(=O)NC(=O)C2(C)CCN2C(=O)c2cccc3ccccc23)cc1 (configuration not stated)	-13	57*	-2	1	52*	16*
S=c1[nH]c(-c2ccccc2)cn1/N=C/c1ccc(Br)cc1	0	4	-1	0	.	.
C/C(N)=C(/C#N)C(=O)COC(=O)c1ccc(C)c(S(=O)(=O)N2CCCCC2)c1	-15	2	-13	0	.	.
CCOc1cc([N+](=O)[O-])cc(/C=C2/NC(=O)N(Cc3ccccc3F)C2=O)c1O	-2	46*	-4	4.6*	47*	14*
O=C(Nc1cccc(S(=O)(=O)c2cccc(NC(=O)c3ccco3)c2)c1)c1ccco1	-35	20	-3	2	.	.
O=C(CN1C(=O)CSc2ncccc21)NCCN1CCOCC1	-6	2	-3	-1	.	.
CCOC(=O)c1sc(N2C(=O)C(O)=C(C(=O)c3ccco3)C2c2ccc(C)o2)nc1C (configuration not stated)	-4	44*	-6	1	59*	21*
COc1ccc(S(=O)(=O)/N=C2/NC(=O)/C(=C\c3cc(OC)c(OC)cc3[N+](=O)[O-])S2)cc1	-31	75*	-3	1	63*	23*
Cn1nnc(NC(=S)NC(=O)c2cc3ccccc3o2)n1	10	-2	-2	1	.	.
Oc1ccc2ccccc2c1N=Nc1ccc(F)cc1	6	5	-3	0	.	.
COc1cc(/C=C2/SC(=O)NC2=O)ccc1OCc1ccccc1	-42	59*	-15	4	51*	13*
C/C(=N\NC(=O)c1cccc(Cl)c1)c1cccc(NC(=O)c2ccco2)c1	11	1	-1	1	.	.
COc1ccc2ccccc2c1C1CC(=O)N2CN(Cc3ccco3)CSC2=C1C#N (configuration not stated)	-16	49*	-3	2	26	14*
O=c1[nH]c2ccc(S(=O)(=O)N3CCN(c4ccccc4F)CC3)cc2s1	-33	35*	-3	0	22	5.2*
CCN(c1ccc(C)cc1C)S(=O)(=O)c1nnc(NC(=O)c2ccco2)s1	-16	59*	-10	3	45*	14*
Cc1ccc([C@H]2C(C(=O)O)=CC[C@@H](c3ccc(Cl)cc3)N2S(=O)(=O)c2ccc(C)cc2)cc1	-30	80*	0	1	80*	47*
O=C(O)c1ccccc1-c1ccccc1C(=O)Nc1ccc2oc(=O)c3ccccc3c2c1	-20	51*	-1	0	51*	14*
Cc1ccc(S(=O)(=O)N/N=C\c2ccc(Cl)c([N+](=O)[O-])c2)cc1	1	13	-1	0	.	.
SMILES	HGIII-sPLA2 inh	rCAG binder	bovine MsrA act	MsrA inh	rCAG binder conf	dCAG dye counter	others
CCCCNC(=O)CSc1nc2c(sc(=S)n2-c2cc(Cl)ccc2OC)c(=O)[nH]1	-10	44*	-5	2	43*	12*
Cc1cc(-c2n[nH]c(=S)n2-c2ccccc2)nn1C	1	2	2	0	.	.
CC(=O)OCCn1c(C)[n+](CCOC(C)=O)c2cc(Cl)c(Cl)cc21	3	-3	-2	2	.	.
Cc1cc(C)nc(SCCN2CCOCC2)n1	0	1	3	0	.	.
Cc1ccc(S(=O)(=O)N2[C@@H](c3ccccc3)C(C(=O)O)=CC[C@H]2c2cccs2)cc1	-4	42*	-2	-1	43*	9.4*
Cc1cccc(NC(=S)NNC(=O)COc2ccc(Cl)cc2Cl)c1	-3	45*	0	-1	33	10*
CCOc1ccc(NC(=S)Nc2ccc(OC)cc2)cc1	8	-2	-1	1	.	.
Cc1ccc(Cl)cc1NC(=O)c1cc(NC(=O)CCCC(=O)O)ccc1N1CCCCC1	-21	51*	-2	0	56*	18*
CCOc1ccc(/C=C2/SC(=S)N(C(C(=O)O)c3ccccc3)C2=O)cc1OCC (configuration not stated)	-9	11	-4	0	.	.
CCc1nnc(NS(=O)(=O)c2ccc(N/C=C(\C=O)c3nc4cc(Cl)ccc4o3)cc2)s1	-12	42*	-4	2	76*	40*
O=C(C1CCN(c2nc(-c3ccccc3)nc3c2CCC3)CC1)N1CCC(O)CC1	6	-6	-6	1	.	.
Cc1csc(NC(=O)CSc2nc3ccccc3s2)n1	-2	6	-11	2	.	.
Nc1ccc(C(=O)OCC(=O)N2c3ccccc3Sc3ccccc32)cc1[N+](=O)[O-]	-8	5	-1	-1	.	.
COc1cc(Br)cc(/C=C/c2ccc3cccc(O)c3n2)c1O	15	36*	-1	1	28	13*
O=C1/C(=C\c2cccc(O)c2O)SC(=S)N1Cc1ccccc1	-8	37*	4	2	83*	53*
O=C(COc1ccc([N+](=O)[O-])cc1)NNC(=O)c1cccs1	-4	1	0	1	.	.
Cc1ccc(S(=O)(=O)N2CN(CC3CCCO3)c3nc4ccccc4nc32)c(C)c1 (configuration not stated)	0	7	-5	1	.	.
Cn1cnnc1Sc1ccc(/C=C(\CCC(=O)O)c2nc3ccccc3s2)cc1[N+](=O)[O-]	-9	16	-1	4	.	.
Cc1ccc(C(=O)CCC(=O)Nc2ccc(Cl)c(S(=O)(=O)Nc3cccc(Cl)c3)c2)cc1	-40	35*	-13	1	35*	12*
COc1ccccc1N=c1oc2cc(O)ccc2cc1C(=O)NCC1CCCO1 (configuration not stated)	0	11	0	0	.	.
N#Cc1c(C(F)(F)F)cc(-c2cccs2)nc1SC(C(=O)O)c1ccccc1 (configuration not stated)	-19	78*	-1	2	77*	31*	DNA CAG DR=i

Assay outcomes from PubChem BioAssay.
